Laboratory results: PMC12136788
In all, about 5,800 sequences were measured (“enrichment r”: median about 0.68, highest 2% from about 11 on). Many of the other results were omitted from the sample, so the highest values are more common in it than they were.

T1: UNK ZnF1-6 (called full-length) (human, UniProt Q9C0B0 30-357)
T1 sequence: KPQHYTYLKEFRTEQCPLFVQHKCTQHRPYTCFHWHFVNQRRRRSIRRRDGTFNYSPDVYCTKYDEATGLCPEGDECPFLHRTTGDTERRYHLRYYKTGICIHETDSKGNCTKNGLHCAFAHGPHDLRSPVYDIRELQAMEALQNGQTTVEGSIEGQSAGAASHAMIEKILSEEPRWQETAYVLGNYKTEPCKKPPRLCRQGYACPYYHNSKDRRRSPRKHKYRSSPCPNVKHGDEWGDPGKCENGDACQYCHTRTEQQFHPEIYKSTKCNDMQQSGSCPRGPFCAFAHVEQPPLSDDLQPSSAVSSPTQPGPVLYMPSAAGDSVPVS

B1: chr6:57184343:57184440:+|3pUTR|ENSG00000112208|msi1_unk|FALSE|overlapping (ssRNA)
RNA: GGGAGUUCUACAGUCCGACGAUCUCUUCAGUUUUGUGAAUAACAAAACUAGCAAUAUUUUAAUUAUCUAUCUAGAGAUUUUUUAGAUUGAAUUCUUGUCUUGUACUAGGAUCUAGCAUAUUUCACUAUUCUGUGGAUGAAUACCAACAGAGGAUUGAGCAUCA
B2: chr22:43879677:43880794:-|three_prime_utr|ENSG00000100341|control|control|control (ssRNA)
RNA: GGGAGUUCUACAGUCCGACGAUCGAGAAAGGAGGACAGCCACAGAGACACAUGUCUUACUUUCAGAAUUUCCACGGGGGGACUAGGAGGGCAGCAUUGCUGGGGAGAGGGGCUCCUGUUCUGCCGUGGAGCUGCCCACGGAGCCAACAGAGGAUUGAGCAUCA
B3: chr3:115809552:115809653:-|3pUTR|ENSG00000185565|unk|total|mutant (ssRNA)
RNA: GGGAGUUCUACAGUCCGACGAUCCUCCCUCACCUCUCCUCACCUCCACCCCCUCCCCAGAGCACCCGUCAUGCCGCAAAUGCCCGGAAGUGCCAUUUUCAUUUUCUCCACUGUGCGUGUGUGCUCAAGUCUUUCGCUCUCACGCAACAGAGGAUUGAGCAUCA
B4: chr4:145760401:145760502:-|3pUTR|ENSG00000151612|unk|FALSE|unique (ssRNA)
RNA: GGGAGUUCUACAGUCCGACGAUCUCCGUACUUUUCUCUGAAAGGAAUCUUGUCUUGUUAAACCCUAAAGAGAGUGUCCUUAAUAGCAAUCAGCACUUGUAAGCUUAUAUACUGGUGCAUUUGGUUUUCUGUUGGGUGAAUGCGCAACAGAGGAUUGAGCAUCA
B5: chr17:50110931:50111032:+|3pUTR|ENSG00000005882|unk|FALSE|unique (ssRNA)
RNA: GGGAGUUCUACAGUCCGACGAUCUGUGCCCAGACAUGUGUGCUCAGGGUGGCUUUCUCCCUAGGACCUUCUGUGUAUAUAGUUAGUUUUAUAACCCUGAAUGCCCCCACCCUUCCCCUAAGCACACAGGGGUUAAAGCUGUGUCAACAGAGGAUUGAGCAUCA
B6: chr4:48579112:48579224:-|CDS|ENSG00000075539|unk|FALSE|bound_elsewhere (ssRNA)
RNA: GGGAGUUCUACAGUCCGACGAUCCUCUAUUGCCCUAGCUCGAUAGAUUUACAAACUUUAGCAGAAUGGAACUCUUCUCCUAUUAGCCACCAGUUUGAUGUGAUUAGUCCAUCACAUAUAUGGAUAUUUGCACAUGUGACCCAACAACAGAGGAUUGAGCAUCA
B7: chr19:12699869:12699961:-|3pUTR|ENSG00000105576|msi1_unk|FALSE|overlapping (ssRNA)
RNA: GGGAGUUCUACAGUCCGACGAUCGAGGGUGGGGGUGUAGUUACUUCCCAGUUGGCCAGAAAACUGGGCCUUGCAGACCCCCUUAGCAUUUUUUCCCUUUUUUUCCUUCCCUGCUUUCUACUUCUUUGGGGAGCCCCUUGUGUUCAACAGAGGAUUGAGCAUCA
B8: chr17:49053040:49053141:+|3pUTR|ENSG00000159217|unk|FALSE|unique (ssRNA)
RNA: GGGAGUUCUACAGUCCGACGAUCCUCAGCUCCUGUGAGGGGUCUGGUUAGGAGAGAGCCAUUUUUAAGGACAGGGAGUUUUAUAGCCCUUUUCUACUUUCCUCCCCUCCUCCCAGUCCUUAUCAAUCUUUUUUCCUUUUUCCUCAACAGAGGAUUGAGCAUCA
B9: chr1:160214333:160214525:+|3pUTR|ENSG00000162734|msi1|FALSE|unique (ssRNA)
RNA: GGGAGUUCUACAGUCCGACGAUCCUACAGUGUUUUCCUUUGCACCGAUCCCCACCCCAAUUCAAUCCCGGAAGGGACUUACUUAGGAAACCCUUCUUUACUAGAUAUCCUGGCCCCCUGGGCUUGUGAACACCUCCUAGCCACCAACAGAGGAUUGAGCAUCA
B10: chr12:53210768:53210868:-|3pUTR|ENSG00000172819|msi1_unk|FALSE|overlapping (ssRNA)
RNA: GGGAGUUCUACAGUCCGACGAUCAGGGGGGAUGCUGCUUAGCUGAUCCCGCCCUGACCCAGAGGAAGCCUCUAUUUAUUUAUUAGCUUUUGUUUACACCGUGGAAUUGACCCCUUCCUCCAGGGGUCUUGGGUGGGGGAGCCCCAACAGAGGAUUGAGCAUCA
B11: chr20:63933867:63933968:+|3pUTR|ENSG00000101152|msi1|FALSE|unique (ssRNA)
RNA: GGGAGUUCUACAGUCCGACGAUCAUCAGAGUGGGCCCCUUGCCAGGUGGCUUUUCAGUUACAGAGUCCAGUGGACCAUUUUGUAGAACCAUGCAGCUCCCUGCGGAAGGUGGGGUAGGGUGGGAAAGAGGAGCAGGUCUGGAGCAACAGAGGAUUGAGCAUCA
B12: chr19:3536616:3536717:+|3pUTR|ENSG00000105325|msi1|total|mutant (ssRNA)
RNA: GGGAGUUCUACAGUCCGACGAUCACCGCCGCAGGGCCAGGCGGACGGCGUGAGGUUUGUGUUGGGGCUGGUUCUGCCCAUGCCCGGGGGUGGGGGAGCUCCCAGGACAGACCAGCCUUGUUUCUCAUGUAAUGCAGUGACGCUCAACAGAGGAUUGAGCAUCA
B13: chr17:27756765:27757353:-|three_prime_utr|ENSG00000007171|control|control|control (ssRNA)
RNA: GGGAGUUCUACAGUCCGACGAUCCAAGUCUUAUUUCCUCAACGUUGCUCCCCAUCAAGCCCUUUACUUGACCUCCUAACAAGUAGCACCCUGGAUUGAUCGGAGCCUCCUCUCUCAAACUGGGGCCUCCCUGGUCCCUUGGAGCAACAGAGGAUUGAGCAUCA
B14: chr12:56205560:56205676:-|3pUTR|ENSG00000181852|unk|FALSE|unique (ssRNA)
RNA: GGGAGUUCUACAGUCCGACGAUCCUCUUGUGGCACAGGCCAUAAUUGUUCCAUAGACCCCUCUCUAGCCCUGUGACUGUAGUUAGUUACUUUGAUAAUUUUCUUUGGCCAUUGUUUGUUUAUAUUUCACAAACUCCACCUACUCAACAGAGGAUUGAGCAUCA
B15: chr15:74955373:74955475:-|3pUTR|ENSG00000178718|unk|FALSE|unique (ssRNA)
RNA: GGGAGUUCUACAGUCCGACGAUCGGACAGUUUUCCUUUCUAGUUUUCUUUCCCCUGCUUCAGAGGAGCAUCUCUGAGGGUUCUAGCUCUUUUAACACCCCUUUUCCCCCUGCUGGCCCAGAGGGAGACCCAGGACUGAACUCUCAACAGAGGAUUGAGCAUCA
B16: chr11:2944997:2945113:-|3pUTR|ENSG00000205531|unk|FALSE|unique (ssRNA)
RNA: GGGAGUUCUACAGUCCGACGAUCCUGUGUAGAGUAGGGCCCUGUUCUCCUUAGGAUGUUGCUUCUUGAUUUUUUUUUUUUUUUAGGGGUGGGUCAGGGUUGUGACACACCAGCCCAGGUGAGAGCUGCUGCGGGUCACCUCAUCAACAGAGGAUUGAGCAUCA

biological target: T1, UNK ZnF1-6 (called full-length); assay: nsRBNS (natural sequence RNA bind-n-seq); RBNS binding buffer (assumed for nsRBNS): 25 mM Tris pH 7.5, 150 mM KCl, 3 mM MgCl2, 0.01% Triton X-100, 500 ug/ml BSA, 20 U/ml SUPERase-In, 4 C; UNK is unkempt and MSI1 is Musashi-1; names of the RNAs are library labels; protein concentration not given here; high values mean tight binding

Row | Binder | binding signal
1 | B1 | 6.31 enrichment R
2 | B2 | 1.05 enrichment R
3 | B3 | 1.88 enrichment R
4 | B4 | 0.364 enrichment R
5 | B5 | 6.79 enrichment R
6 | B6 | 1.85 enrichment R
7 | B7 | 15.5 enrichment R
8 | B8 | 3.9 enrichment R
9 | B9 | 2.33 enrichment R
10 | B10 | 2.83 enrichment R
11 | B11 | 1.29 enrichment R
12 | B12 | 0.79 enrichment R
13 | B13 | 0.605 enrichment R
14 | B14 | 33.5 enrichment R
15 | B15 | 10.8 enrichment R
16 | B16 | 22 enrichment R
